Assay outcomes deposited in PubChem by several laboratories.
An excerpt weighted towards active compounds, which were near 4.3% of everything screened.
CF NFkB block – blocks PAF-induced NF-kB reporter in cystic fibrosis cells. KKLEB NF-kB-GFP reporter, GFP fluorescence overnight. inhibition, % at 5 µM. 360,000 tested, 0.86% active. AID 588850;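 active means at least 50% inhibition at 5 µM, scaled per plate between neutral and stimulator controls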;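 further: PAF is a Pseudomonas aeruginosa culture filtrate used as stimulus; plate controls were PAF-stimulated DMSO wells for no effect and unstimulated DMSO wells for full effect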
Peg3 prom inh – inhibitors of Peg3 promoter | HeLa PEG-Prom luciferase reporter, luminescence, overnight | inhibition, % at 20 µM | 360,000 tested, 1.7% active;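 active means inhibition of at least 50% at 20 µM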
KKLEB cytotox – reduces viability of KKLEB cystic fibrosis airway cells. KKLEB CF airway cells viability, ATPlite luminescence, overnight; stronger effect = lower value; cells stimulated with P. aeruginosa culture filtrate. activity change (cytotoxicity), % at 5 µM. 360,000 tested, 0.36% active. AID 602141;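 active means corrected activity change at or below -50% at 5 µM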
TRPM1 prom inh – reduces MITF-dependent TRPM1 promoter luciferase signal | SK-MEL-5 TRPM1 promoter luciferase, 24 h | inhibition, % at 12.5 µM | 330,000 tested, 0.83% active;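 active means mean inhibition across replicates of 60% or more, whatever share of single replicates reaches that level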
CHOP inhibitor – inhibitors of CHOP induction in ER stress response. CHO-K1 CHOP-promoter luciferase, tunicamycin-induced, 15-18 h. inhibition, % at 10 µM. 220,000 tested, 3.8% active;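 active means compounds that reduced the stress-induced luciferase reporter signal by more than about 70% of percent inhibition, limit read from the data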;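 further: 0% = tunicamycin plus vehicle and 100% = wells without tunicamycin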
HIF-2a block – blocks HIF-2a reporter activity | 786-0 RCC cells HIF-2a reporter, luciferase luminescence, overnight | inhibition, % at 18.8 µM | 360,000 tested, 0.72% active;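 active means inhibition of the luminescence signal of 40% or more relative to plate controls, in a single-dose primary screen at 18.75 µM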
Starred values were filed as active, the others as inactive; nt = not tested or not shown; ! = not confirmed by another sample.

SMILES	CF NFkB block	Peg3 prom inh	KKLEB cytotox	TRPM1 prom inh	CHOP inhibitor	HIF-2a block
CC1=C(/C=C/C(C)=C/C=C/C(C)=C/C(=O)Nc2ccc(O)cc2)C(C)(C)CCC1	4	61*!	-9	-3	-86	11
Cc1ccc2c(c1)c(C)c(C)n2CC(O)Cn1nc(C)c(Br)c1C (stereo unspecified)	-5	21	5	3	86*	25
C[C@H](CO)N1C[C@H](C)[C@@H](CN(C)S(C)(=O)=O)Oc2ccc(NC(=O)CCN3CCOCC3)cc2C1=O	3	4	1	10	nt	5
CC(C)(C)c1ccc(OC(=O)Nc2ccc(O)c(C(=O)O)c2)cc1	-14	5	10	1	62	69*
O=C1Nc2ccc(Br)cc2/C1=C/C(=O)c1ccccc1	18	98*	9	75*	nt	23
Cc1ccc(C(C)C)c(OCC(=O)Nc2ccccc2N2CCN(C)CC2)c1	-6	40	-2	11	78*	13
Cc1sc(NC(=O)CCCC(=O)O)c(C(N)=O)c1-c1ccccc1	15	-74	-4	41	57	78*
CC1=Nc2cc([N+](=O)[O-])ccc2NC(C)(C)C1	-12	13	-5	6	16	-15
Cc1ccnc(NS(=O)(=O)c2ccc(NC(=O)c3cc(=O)c4ccccc4o3)cc2)n1	-18	-10	8	5	nt	9
Cc1cccc(OCC(O)Cn2c(=N)n(Cc3ccccc3)c3ccccc32)c1 (stereo unspecified)	-4	2	-5	9	35	16
CS(=O)(=O)c1ccc(C(=O)Nc2ccc(N3CCOCC3)cc2)c(Cl)c1	-6	1	-1	3	6	3
O=C(/C=C/c1ccc(OC(F)F)cc1)Nc1cccc(S(=O)(=O)N2CCOCC2)c1	12	-49	7	0	nt	-119
COc1ccc(C(CCN2CCCCC2)c2c(OC)cc(OC)c3c(-c4ccccc4)cc(=O)oc23)cc1 (stereo unspecified)	19	96*	-10	6	12	12
COc1ccccc1N1CCN(C(=O)CCCn2c(=S)[nH]c3ccccc3c2=O)CC1	-11	68*	0	nt	nt	8
Cc1cc(C)n(-c2nc3ccccc3nc2Nc2ccc3c(c2)OCO3)n1	-24	-9	-8	-9	-11	-22
COC(C(=O)C(O)C(C)O)C1Cc2cc3cc(OC4CC(OC5CC(O)C(O)C(C)O5)C(O)C(C)O4)c(C)c(O)c3c(O)c2C(=O)C1OC1CC(OC2CC(OC3CC(O)C(OC)C(C)O3)C(O)C(C)O2)C(O)C(C)O1 (stereo unspecified)	90*	100*	-34	56	nt	-30
CCCCC(=O)Nc1cc2nn(-c3ccc(OC)cc3)nc2cc1C	7	-84	-5	-51	-12	-97
Cc1ccc(NC(=O)CSc2nsc(SCC(=O)Nc3ccc(C)cc3C)c2C#N)c(C)c1	-2	77*	-8	21	12	2
O=C(N/N=C/c1ccsc1)c1cc2ccccc2o1	-18	-60	-3	-6	nt	-90
O=[N+]([O-])c1cc(C(F)(F)F)ccc1NCCCCNS(=O)(=O)c1ccc2ccccc2c1	8	12	-7	6	83*	-3
O=S(=O)(c1ccccc1)N1CCN(c2nnc(-c3ccccc3)c3ccccc23)CC1	4	9	-1	7	16	29
Cc1c(Cl)ccc2c(C(=O)NCCN3CCCCC3)cc(-c3ccccn3)nc12	3	68*	-4	13	22	-6
CCOc1ccc(-n2c(C)c(C(=O)OC)c3cc(O)ccc32)cc1	24	15	0	-2	81*	18
COc1ccc(CC2=CC(=O)c3ccccc3C2=O)cc1	52*	47	12	8	nt	22
Brc1cccc(OCCCCN2CCCCC2)c1	1	13	6	-3	10	22
SMILES	CF NFkB block	Peg3 prom inh	KKLEB cytotox	TRPM1 prom inh	CHOP inhibitor	HIF-2a block
Cc1cc(C)c(S(=O)(=O)Nc2ccc(O)cc2)c(C)c1	-6	18	5	5	39	21
COc1ccc(C(=O)N/C(=C/c2cccs2)c2nc3ccccc3[nH]2)cc1OC	-10	-7	-2	-6	-8	-12
Cc1ccc2oc3c(c(=O)c2c1)C(c1cccc(Br)c1)N(Cc1ccco1)C3=O (stereo unspecified)	7	13	-22	10	81*	-1
O=[N+]([O-])/C=C\c1ccc(N2CCOCC2)cc1	25	14	-8	74*	nt	55*
c1ccc2c(c1)CCN(c1ncnc3c1[nH]c1ccccc13)C2	-20	30	0	55	71*	0
COc1ccc(C(C)(NC(C)=O)c2nc(-c3cc(F)cc(F)c3)cs2)cc1 (stereo unspecified)	15	12	-16	nt	nt	21
Cc1cccc(NC(=O)CC2SC(=NC3CCCCC3)NC2=O)c1 (stereo unspecified)	-13	16	0	10	74*	9
Cc1ccc2[nH]c3c(=O)n(CC(=O)Nc4ccccc4N4CCN(C)CC4)ncc3c2c1	16	53*	-7	-5	nt	-4
CC(C)c1ccc(NC(=O)c2csnn2)cc1	-11	-162	-1	-83	40	-224
CC(C)C(N)c1csc(NC(=O)Nc2cccc(C(F)(F)F)c2)n1 (stereo unspecified)	8	97*	-10	nt	nt	-6
Fc1ccc(N=c2ssnc2Cl)c(F)c1	15	-6	-10	7	82*	-41
CCCCCCCC(=O)OCC(O)CO (stereo unspecified)	-8	-12	-60*	-2	12	-5
CCOC(=O)C1(C(N)=O)OC1(c1ccc(Cl)cc1)c1ccccc1Cl (stereo unspecified)	-9	69*	10	0	nt	-1
COc1ccc(C)cc1NS(=O)(=O)c1ccc(-c2cnc(C3CC3)o2)cc1	41	6	11	68*	nt	40
COc1cc(C(=O)NC2CCN(C)CC2)ccc1Nc1ncc2c(n1)N(C1CCCC1)CCC(=O)N2C(C)C	-102	69*	-15	74*	nt	-11
COc1ccc(S(N)(=O)=O)cc1C(=O)OCC(=O)N1c2ccccc2NC(=O)C1(C)C	-17	11	-7	-10	nt	5
CC(C)N1CCc2c(sc(NC(=O)c3ccc(S(=O)(=O)N4CCCCC4C)cc3)c2C(N)=O)C1 (stereo unspecified)	15	68*	3	36	nt	12
O=S(=O)(/N=C(\Sc1ccccc1)c1ccccc1)c1ccc(Cl)cc1	15	42	17	17	1	-8
O=C(O)c1ccc(O)c2ncccc12	-19	-74	0	nt	nt	-103
